These results are taken from PubChem BioAssay (NCATS).

Each structure is given as a SMILES string. Inconclusive results are not listed. Active and inactive are the calls of the source. The call rests on the fitted dose curve; in most records, active means well fitted curve in the direction sought with a large enough effect; inconclusive means small, poorly fitted or top-dose-only effect, or another doubt; inactive means no such curve, though single readings can be large; an effect the other way counts as inactive or inconclusive.

A short description of assay [1]: qHTS of pediatric cancer cell lines to identify multiple opportunities for drug repurposing: Confirmatory screen for LAN-5 cells (AID 1347113). Further: nearly all actives have a fitted effect of over 65% in size. Further: potency means the concentration at half of the fitted maximal effect. The procedure, abridged: (§1)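 Viability after 48 h compound treatment at 37C, 500-1,000 cells/well, read as ATP luminescence with CellTiter-Glo. Primary screens used 11-point (MIPE, 0.78 nM-46 µM) or 8-point (NPC, 0.59 nM-46 µM) final concentrations; follow-up screens used 11-point dilutions.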
On the technique in general: In qHTS, concentration-response curves come from the screen itself.

Assay [2] in a line: qHTS of pediatric cancer cell lines to identify multiple opportunities for drug repurposing: Confirmatory screen for RD cells (AID 1347124).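 Further: cells exposed to compound for 48 h before viability readout; nearly all actives have a fitted effect of over 65% in size.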 Further: potency means the concentration at half of the fitted maximal effect. In a few lines: as §1
Assay [3] can be described thus: qHTS of pediatric cancer cell lines to identify multiple opportunities for drug repurposing: Confirmatory screen for Rh18 cells (AID 1347125). Further: nearly all actives have a fitted effect of over 55% in size. Further: potency means the concentration at half of the fitted maximal effect. The procedure, abridged: as §1
The nature of assay [4]: qHTS of pediatric cancer cell lines to identify multiple opportunities for drug repurposing: Confirmatory screen for Rh30 cells (AID 1347126). Further: nearly all actives have a fitted effect of over 55% in size. Further: potency means the concentration at half of the fitted maximal effect. In a few lines:
as §1

A short description of assay [5]: qHTS of pediatric cancer cell lines to identify multiple opportunities for drug repurposing: Confirmatory screen for Saos-2 cells (AID 1347127). Further: nearly all actives have a fitted effect of over 60% in size. Further: potency means the concentration at half of the fitted maximal effect. In a few lines:
as §1

Assay [6] can be described thus: qHTS of pediatric cancer cell lines to identify multiple opportunities for drug repurposing: Confirmatory screen for SK-N-SH cells (AID 1347129).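 Further: cells exposed to compound for 48 h before viability read; nearly all actives have a fitted effect of over 60% in size.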 Further: potency means the concentration at half of the fitted maximal effect. The procedure, abridged: as §1
Assay [7] deals with Zika virus NS2B-NS3 protease. Nature of the assay: Primary screen GU AMC qHTS for Zika virus inhibitors (AID 1347154). Further: nearly all actives have a fitted effect of over 70% in size. Further: potency means the concentration at half of the fitted maximal effect. The procedure, abridged: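 Unlinked Zika NS2B hydrophilic domain–NS3 protease complex at 25 nM in 10 mM Tris-HCl pH 8.0, 0.01% Tween 20, with an AMC peptide substrate. Fluorescence change (340/450 nm) over 15 min at room temperature, normalized to controls, fitted to 4-parameter Hill.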

The nature of assay [8]: qHTS of pediatric cancer cell lines to identify multiple opportunities for drug repurposing: Confirmatory screen for SJ-GBM2 cells (AID 1347116). Further: nearly all actives have a fitted effect of over 60% in size. Further: potency means the concentration at half of the fitted maximal effect. The procedure, abridged:
(§2)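 Viability measured as metabolically active cells via CellTiter-Glo luminescence following 48 hours of compound exposure, 11-point dilutions in confirmatory testing. 500-1,000 cells/well plated 5 hours before dosing; controls were DMSO and 2.3 µM bortezomib.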

A short description of assay [9]: qHTS of pediatric cancer cell lines to identify multiple opportunities for drug repurposing: Confirmatory screen for BT-37 cells (AID 1347117). Further: nearly all actives have a fitted effect of over 55% in size. Further: potency means the concentration at half of the fitted maximal effect. In a few lines: as §1
Assay [10] is described as follows: qHTS of pediatric cancer cell lines to identify multiple opportunities for drug repurposing: Confirmatory screen for TC32 cells (AID 1347118).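 Further: cells exposed to compound for 48 h before the read; nearly all actives have a fitted effect of over 65% in size.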 Further: potency means the concentration at half of the fitted maximal effect. The procedure, abridged:
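Measured quantity: luminescence from CellTiter-Glo, reflecting metabolically active TC32 cells following 48 h of compound. Curves came straight from multi-point titrations, with 8 or 11 points in primary and 11 in confirmatory screening.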

Assay [11] can be described thus: qHTS of pediatric cancer cell lines to identify multiple opportunities for drug repurposing: Confirmatory screen for MG 63 (6-TG R) cells (AID 1347119). Further: nearly all actives have a fitted effect of over 55% in size. Further: potency means the concentration at half of the fitted maximal effect. The procedure, abridged:
as §1

A short description of assay [12]: qHTS of pediatric cancer cell lines to identify multiple opportunities for drug repurposing: Confirmatory screen for control Hh wild type fibroblast cells (AID 1347121). Further: nearly all actives have a fitted effect of over 70% in size. In a few lines: as §1
Assay [13] is described as follows: qHTS of pediatric cancer cell lines to identify multiple opportunities for drug repurposing: Confirmatory screen for DAOY cells (AID 1347114). Further: nearly all actives have a fitted effect of over 65% in size. Further: potency means the concentration at half of the fitted maximal effect. In a few lines: as §2
A short description of assay [14]: qHTS of pediatric cancer cell lines to identify multiple opportunities for drug repurposing: Confirmatory screen for Rh41 cells (AID 1347123).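 Further: 48 h compound exposure; nearly all actives have a fitted effect of over 60% in size.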 Further: potency means the concentration at half of the fitted maximal effect. The procedure, abridged:
as §1

Assay [15] concerns the target N-terminal Xaa-Pro-Lys N-methyltransferase 1 (Homo sapiens) (UniProt Q9BV86). In words: qHTS Assay for Inhibitors of N-terminal methyltransferase 1 (NTMT1): LOPAC validation of the NTMT1 SAHH-coupled ThioGlo3 Assay (AID 1347143).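 Further: SAH from peptide methylation measured as thiol fluorescence via SAHH coupling and ThioGlo3; nearly all actives have a fitted effect of over 70% in size.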 Further: potency means the concentration at half of the fitted maximal effect. The procedure, abridged:
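Steps: dispense 125nM NTMT1; pin-transfer test compounds at several concentrations, with 1uM RCC1-6 peptide as control; incubate 1 min; start with reagent holding 100uM SAM, 10uM SAHH, 15uM ThioGlo3; read at 0 and 30 min.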

The test system of assay [16] is Zika virus NS2B-NS3 protease (unlinked). In words: Optimization of GU AMC qHTS for Zika virus inhibitors: Unlinked NS2B-NS3 protease assay (AID 1347151). Further: nearly all actives have a fitted effect of over 80% in size. Further: potency means the concentration at half of the fitted maximal effect. The procedure, abridged:
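Fluorescence gain (340/450 nm) over 15 min at room temperature, ~20% conversion, gave percent inhibition fitted to a 4-parameter Hill equation; enzyme was unlinked NS2B-NS3 (25 nM final), pH 8.0 Tris buffer.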

In assay [17] the target is Furin (Homo sapiens) (UniProt P09958). Nature of the assay: Furin counterscreen qHTS for Zika virus inhibitors (AID 1347149). Further: nearly all actives have a fitted effect of over 70% in size. Further: potency means the concentration at half of the fitted maximal effect. In a few lines: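 Counterscreen measures cleavage of 2 microM BOC-RVRR-AMC, below its ~15 microM Km, by 5 nM full-length human furin at pH 7.0 after a 15-min compound preincubation. Inhibition derives from the 15-min fluorescence increase at 37C.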
Furin (Homo sapiens), sequence (P09958 whole entry, looked up): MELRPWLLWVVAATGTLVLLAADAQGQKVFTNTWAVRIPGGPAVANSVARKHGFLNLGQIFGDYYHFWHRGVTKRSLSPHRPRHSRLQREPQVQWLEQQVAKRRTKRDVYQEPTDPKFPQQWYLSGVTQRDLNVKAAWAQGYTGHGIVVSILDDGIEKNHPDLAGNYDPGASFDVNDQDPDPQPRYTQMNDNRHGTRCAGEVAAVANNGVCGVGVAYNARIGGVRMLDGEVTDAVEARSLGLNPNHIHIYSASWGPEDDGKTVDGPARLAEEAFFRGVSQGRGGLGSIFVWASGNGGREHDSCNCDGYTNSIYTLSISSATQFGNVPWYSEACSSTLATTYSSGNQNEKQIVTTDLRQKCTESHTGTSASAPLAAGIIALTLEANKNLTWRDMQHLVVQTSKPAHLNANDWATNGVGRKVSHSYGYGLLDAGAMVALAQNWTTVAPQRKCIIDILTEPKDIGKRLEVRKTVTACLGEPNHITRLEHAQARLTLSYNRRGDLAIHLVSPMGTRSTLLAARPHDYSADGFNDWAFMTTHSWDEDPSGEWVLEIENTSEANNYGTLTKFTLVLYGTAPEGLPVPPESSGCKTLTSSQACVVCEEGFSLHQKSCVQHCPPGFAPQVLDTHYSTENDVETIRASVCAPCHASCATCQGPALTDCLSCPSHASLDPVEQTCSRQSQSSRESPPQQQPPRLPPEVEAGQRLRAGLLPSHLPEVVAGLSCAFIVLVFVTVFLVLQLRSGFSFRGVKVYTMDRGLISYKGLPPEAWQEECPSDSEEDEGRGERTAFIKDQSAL
On the technique in general: The purpose of a counterscreen is to sort out artefacts and off-target activity.

Assay [18] in a line: Confirmatory screen GU Rhodamine qHTS for Zika virus inhibitors qHTS (AID 1347157). Further: nearly all actives have a fitted effect of over 70% in size. Further: potency means the concentration at half of the fitted maximal effect. In a few lines:
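Compounds, tested up to 114 microM, were incubated for 15 minutes with 25 nM unlinked NS2B-NS3 protease at pH 8.0. Cleavage of 1.5 microM Rhodamine110 substrate was then followed by fluorescence for 15 minutes.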

Assay [19] concerns Zika virus NS2B-NS3 protease (linked construct). In words: Confirmatory screen NINDS AMC qHTS for Zika virus inhibitors (AID 1347152). The procedure, abridged:
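IC50s from 4-parameter Hill fits of percent inhibition, based on AMC fluorescence gain (340/450 nm) over 15 min with 10 microM Bz-Nle-KRR-AMC. Enzyme: 1 nM linked NS2B-NS3 in Tris-HCl pH 8.0; 15-min compound preincubation.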

N-terminal Xaa-Pro-Lys N-methyltransferase 1 (Homo sapiens), sequence (Q9BV86 whole entry, looked up): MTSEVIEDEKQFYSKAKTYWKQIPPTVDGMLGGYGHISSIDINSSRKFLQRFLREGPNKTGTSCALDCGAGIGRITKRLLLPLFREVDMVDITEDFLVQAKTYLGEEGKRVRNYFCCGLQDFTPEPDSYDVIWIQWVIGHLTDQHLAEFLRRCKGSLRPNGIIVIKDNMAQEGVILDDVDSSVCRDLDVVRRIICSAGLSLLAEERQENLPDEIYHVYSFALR

For `CCCC(=O)O[C@]1(C(=O)CCl)[C@@H](C)C[C@H]2[C@@H]3CCC4=CC(=O)C=C[C@]4(C)[C@@]3(F)C(=O)C[C@@]21C`, the Potency result in [1], in [2], in assay [3], in assay [4], in assay [5] and in assay [6] was “inactive” each time. In addition, the Potency entry in assay [7] is “inactive”.
As to `CC(C)(C)CC(=O)OCC(=O)[C@@]1(O)CC[C@H]2[C@@H]3CCC4=CC(=O)C=C[C@]4(C)[C@H]3[C@@H](O)C[C@@]21C`, the Potency result in assay [8], in assay [9], in assay [10], in [11], in [12] and in assay [2] was “inactive” throughout. For the same compound, the Potency result in assay [3], in assay [5], in [6] and in [7] was “inactive” throughout.
With `Nc1ccc2cc3ccc(N)cc3nc2c1`, the Potency in [1] is 8.27 µM (active); in assay [13], 9.27 µM (active); in [8], 5.85 µM (active); in [9], 11.7 µM (active); in [10], 9.27 µM (active); in [11], 23.3 µM (active). Besides, the Potency in assay [14] was 5.85 µM (active); in [2], 5.22 µM (active); in assay [4] it was 7.37 µM (active); in assay [6], 5.26 µM (active).
With `CCC1=C[C@@H]2CN(C1)Cc1c([nH]c3ccccc13)[C@@](C(=O)OC)(c1cc3c(cc1OC)N(C)[C@H]1[C@@](O)(C(=O)OC)[C@H](OC(C)=O)[C@]4(CC)C=CCN5CC[C@]31[C@@H]54)C2`, the Potency in assay [1] is 0.329 µM (active); in assay [13], 0.0329 µM (active); in assay [8], 0.0522 µM (active); in assay [9] it was 0.0261 µM (active); in assay [10], 0.0165 µM (active); in [11], 0.0233 µM (active). Moreover, the Potency was 0.0293 µM (active) in assay [2] and 0.0185 µM (active) in assay [5]. The Potency result in assay [12], in [3] and in assay [7] was “inactive” throughout.
For the compound `Cc1nn(-c2ccccc2)c(C)c1/C=N/N1CCN(Cc2ccccc2)CC1`, the Potency in [15] was 15.8 µM (active). In assay [16], the Potency entry is “inactive”.
On to `C[C@H]1C[C@@H]2[C@H]([C@@H](O)C[C@@]3(C)[C@H]2CC[C@]3(O)C(=O)CO)[C@@]2(C)C=CC(=O)C=C12`, for which the Potency entry in assay [13], in assay [8], in assay [12], in assay [14], in assay [3] and in [6] was “inactive” each time. Moreover, the Potency entry in [7] is “inactive”.
With `Cc1nc(N)nc(N)c1-c1ccc(Cl)c(Cl)c1`, the Potency entry in assay [1], in assay [11], in assay [12], in [14], in [3] and in assay [4] was “inactive” in each case. For the same compound, the Potency entry in assay [6] and in assay [7] was “inactive” throughout. Also, the Potency in assay [10] is 0.147 µM (active); in [2] it was 2.61 µM (active).
As to `O=C1NC(=O)/C(=C/c2ccc3c(c2)OC(F)(F)O3)S1`, the Potency entry in assay [15] and in [17] was “inactive” in each case. Also, in [18], the Potency is 12.4 µM (active).
Regarding `CCCCC(=O)OCC(=O)[C@H]1[C@H](C)C[C@H]2[C@@H]3C[C@H](F)C4=CC(=O)C=C[C@]4(C)[C@@]3(F)[C@@H](O)C[C@@]21C`, the Potency in assay [1] was 23.3 µM (active); in assay [8], 20.8 µM (active); in assay [9] it was 20.8 µM (active); in assay [10] it was 16.5 µM (active); in assay [11], 18.5 µM (active); in assay [14] it was 29.3 µM (active). Besides, the Potency was 20.8 µM (active) in [3] and 14.7 µM (active) in assay [4]. Moreover, the Potency result in assay [13], in assay [6] and in assay [7] was “inactive” each time.
On to `O=C(COCCOCCOCC(=O)Nc1c(I)cc(I)c(C(=O)O)c1I)Nc1c(I)cc(I)c(C(=O)O)c1I`, for which the Potency entry in [17], in assay [7] and in assay [18] was “inactive” each time.
Take `CC(C)C(C)(C)C(C)(C)C(C)(C)S`: the Potency result in assay [7] was “inactive”.
Still for that read-out and setting: under `CC(=O)N(CC(=O)N(C)C)c1ccccc1` stands “inactive”.
`O=C(NO)c1ccccc1`: the Potency entry in assay [7] was “inactive”.
Still for that read-out and setting: under `CC(=O)N[C@@H](CCC(N)=O)C(=O)O` stands “inactive”; under `COc1ccccc1OCC1CNC(=O)O1` (centres undefined), “inactive”.
Still for that read-out and setting: for `O=C(C1CCCCC1)N1CC(=O)N2CCCc3ccccc3C2C1` (centres undefined) the value was “inactive”.
Regarding `COC(=O)C1=CO[C@@H](O)[C@@H]2C(CO)=CC[C@H]12`, the Potency result in assay [15] and in assay [16] was “inactive” throughout.
In the case of `COc1ccccc1N1CCN(CCN2C(=O)CC3(CCCC3)CC2=O)CC1`, the Potency in assay [15] is 56.2 µM (active). Also, the Potency entry in assay [16] and in assay [7] was “inactive” each time.
With `CC(=O)CC/C=C(\C)CC/C=C(\C)CC/C=C(\C)CCC=C(C)C`, the Potency result in assay [7] is “inactive”.
Turning to `Cc1nc(C2CCCCC2)c(-c2ccc(S(N)(=O)=O)c(F)c2)o1`, the Potency in assay [17] is 24.1 µM (active); in assay [19] it was 24.1 µM (active); in assay [7], 14.4 µM (active).
For the compound `O=[N+]([O-])c1ccc(-c2nc(-c3ccc(F)cc3)c(-c3ccncc3)[nH]2)cc1`, the Potency result in assay [16] was “inactive”.
Turning to `CC(C)N(CCC(=O)c1ccc2ccccc2c1)Cc1ccccc1`, the Potency entry in assay [15] and in assay [7] was “inactive” each time. The Potency in assay [16] was 26.7 µM (active).
Regarding `CCCCCOc1ccc(C2SC(=O)NC2=O)cc1OCC` (centres undefined), the Potency result in assay [7] was “inactive”.
For the compound `Nc1ncnc2n[nH]c(Nc3ccc(F)cc3)c12`, the Potency entry in [15], in [16] and in [7] was “inactive” in each case.
As to `CC(=O)OCC(=O)Nc1cc(C#N)cc(NC(=O)COC(C)=O)c1Cl`, in assay [7], the Potency result is “inactive”.
For `C[N+](C)(C)CCO`, the Potency result in [15] and in assay [16] was “inactive” throughout.
With `COc1cccc2c1[C@@H]1CN(CCCCn3c(=O)[nH]c4c(sc5ncc(-c6ccccc6)nc54)c3=O)C[C@@H]1CO2`, the Potency entry in assay [16] is “inactive”.
Turning to `O=C1NC(c2cccc([N+](=O)[O-])c2)=CCN1c1ccccc1O`, the Potency in [15] is 50.1 µM (active). Besides, the Potency entry in assay [16] and in [7] was “inactive” in each case.
